The values below come from PubChem BioAssay (NCATS).

Each structure is given as a SMILES string. Inconclusive results are not listed. Calls of active or inactive are those of the source. The call rests on the fitted dose curve; in most records, active means well fitted curve in the direction sought with a large enough effect; inconclusive means small, poorly fitted or top-dose-only effect, or another doubt; inactive means no such curve, though single readings can be large; an effect the other way counts as inactive or inconclusive.

Assay [1] concerns the target Glutathione peroxidase 1 (Homo sapiens) (UniProt P07203). The assay can be described thus: Primary qHTS Assay for Inhibitors of Recombinant Selenoprotein Glutathione Peroxidase 1 (GPX1) (AID 1845191). Further: nearly all actives have a fitted effect of over 65% in size. The method in brief:
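GR-coupled readout: NADPH consumption tracked by fluorescence, ex 340/em 450 nm, at t=0 and after 15 min at RT. Final mix 10 nM GPX1, 1 mM GSH, 0.5 mM CHP, 0.5 mM NADPH, 100 nM GR, 0.01% BSA, following 30 min enzyme–compound preincubation.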
Background: qHTS replaces the single test concentration by a dilution series.

For assay [2], the target named is Phospholipid hydroperoxide glutathione peroxidase GPX4 (Homo sapiens) (UniProt P36969). The assay can be described thus: Primary qHTS Assay for Inhibitors of Recombinant Selenoprotein Glutathione Peroxidase 4 (GPX4) (AID 1845192). Further: nearly all actives have a fitted effect of over 65% in size. In a few lines: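 Steps: GPX4 plus compound, 30 min RT; add GR/GSH/NADPH master mix; start with cumene hydroperoxide; read 340/450 nm fluorescence at 0 and 15 min. Finals were 200 nM GPX4, 1 mM GSH, 0.5 mM CHP, 0.5 mM NADPH, 100 nM GR.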
Chain of Phospholipid hydroperoxide glutathione peroxidase GPX4 (Homo sapiens) (P36969 whole entry, looked up): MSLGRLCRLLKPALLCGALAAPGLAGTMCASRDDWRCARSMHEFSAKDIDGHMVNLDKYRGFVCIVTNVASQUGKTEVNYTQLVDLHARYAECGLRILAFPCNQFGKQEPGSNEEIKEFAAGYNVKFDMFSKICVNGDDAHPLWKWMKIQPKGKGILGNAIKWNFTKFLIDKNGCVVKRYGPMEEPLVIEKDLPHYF

For assay [3], the target named is Luciferin 4-monooxygenase (Photinus pyralis) (UniProt P08659). The assay can be described thus: Primary firefly luciferase (FLuc) qHTS assay for identification of artifact compounds. (AID 1845220). Further: nearly all actives have a fitted effect of over 60% in size. The settings on record: outcome: dose series up to 54.1 µM unless noted. In a few lines:
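D-luciferin and ATP (10 uM each, final) in Tris acetate buffer pH 7.6 were incubated with compounds for 15 min at room temperature. The reaction was started with 10 nM Photinus pyralis luciferase and luminescence read after 5 min. Percent inhibition was fitted to a 4-parameter Hill equation.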

The test system of assay [4] is Nanoluciferase (engineered Oplophorus gracilirostris luciferase). The assay can be described thus: Primary Nanoluciferase (NLuc) qHTS assay for identification of artifact compounds. (AID 1845222). The method in brief:
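Diluted conditioned medium from NLuc-expressing S16 cells treated with compounds for 15 min at room temperature, then Nano-Glo substrate added; luminescence read after 5 min. Percent inhibition versus no-enzyme and DMSO controls fitted to 4-parameter Hill equation.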

Assay [5] is described as follows: Primary redox qHTS assay for identification of artifact compounds. (AID 1845223). In a few lines:
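Redox-cycling detection via DTT (250 uM final) oxidation coupled to Amplex Red (25 uM)/HRP (250 mU/mL) in HBSS. 15 min preincubation plus 30 min after DTT, room temperature. Ex/Em 525/598 nm; 4-parameter Hill fit against DMSO and 10 uM DA3003.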

Assay [6] can be described thus: Quantitative High-Throughput drug screen in 47 multiple myeloma cell lines against the NCATS MIPE library collection: FR4_PLB cell viability assay (AID 1918924; further: nearly all actives have a fitted effect of over 35% in size). In a few lines:
(§1)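 We plated 500 myeloma cells per well, pinned in MIPE 4.0 compounds, and incubated for 48 hours at 37C. ATP was then quantified with CellTiter-Glo, with DMSO and media-only wells defining 100% and 0%.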

A short description of assay [7]: Quantitative High-Throughput drug screen in 47 multiple myeloma cell lines against the NCATS MIPE library collection: EJM_DSMZ cell viability assay (AID 1918926; further: nearly all actives have a fitted effect of over 30% in size; further: potency means the concentration at half of the fitted maximal effect). The method in brief: (§2)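 Inhibition of cell viability is measured here. Each line was plated at 500 cells per well, treated with MIPE 4.0 drugs, kept 48 hours at 37C, then assayed for ATP content by CellTiter-Glo luminescence.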

Assay [8] is described as follows: Quantitative High-Throughput drug screen in 47 multiple myeloma cell lines against the NCATS MIPE library collection: AMO1_DSMZ cell viability assay (AID 1918927; further: nearly all actives have a fitted effect of over 30% in size; further: potency means the concentration at half of the fitted maximal effect). In a few lines:
as §2

A short description of assay [9]: Quantitative High-Throughput drug screen in 47 multiple myeloma cell lines against the NCATS MIPE library collection: ARP1_JJKsccF8 cell viability assay (AID 1918928; further: nearly all actives have a fitted effect of over 40% in size; further: potency means the concentration at half of the fitted maximal effect). In a few lines: (§3)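 Cell viability inhibition in this qHTS is measured via ATP content (CellTiter-Glo) after 48 h drug exposure at 37 °C. Wells hold 500 cells; DMSO-treated wells define 100% and medium-only wells 0%.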

Assay [10] can be described thus: Quantitative High-Throughput drug screen in 47 multiple myeloma cell lines against the NCATS MIPE library collection: JIM3_ECACC cell viability assay (AID 1918963; further: nearly all actives have a fitted effect of over 35% in size; further: potency means the concentration at half of the fitted maximal effect). The method in brief: as §1
Assay [11] is described as follows: Primary fluorescence-based thiol-reactive (MSTI) qHTS assay for identification of artifact compounds. (AID 1845221).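 Further: thiol-reactive compounds lower the probe fluorescence signal; nearly all actives have a fitted effect of over 65% in size.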 In a few lines: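 qHTS titration of compound; 4 uM MSTI, PBS pH 7.4, 2% DMSO; 1 h RT, dark; fluorescence 525/598 nm; normalized to Acetyl-MSTI and MSTI; 4-parameter Hill fit.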
Assay [12] can be described thus: Quantitative High-Throughput drug screen in 47 multiple myeloma cell lines against the NCATS MIPE library collection: Delta47_JCRB cell viability assay (AID 1918925; further: nearly all actives have a fitted effect of over 45% in size; further: potency means the concentration at half of the fitted maximal effect). The method in brief:
as §2

The nature of assay [13]: Quantitative High-Throughput drug screen in 47 multiple myeloma cell lines against the NCATS MIPE library collection: Karpas620_DSMZ cell viability assay (AID 1918959). Further: nearly all actives have a fitted effect of over 30% in size. Further: potency means the concentration at half of the fitted maximal effect. The method in brief: as §1
Assay [14] is described as follows: Quantitative High-Throughput drug screen in 47 multiple myeloma cell lines against the NCATS MIPE library collection: INA6_PLB cell viability assay (AID 1918965; further: nearly all actives have a fitted effect of over 55% in size; further: potency means the concentration at half of the fitted maximal effect). The method in brief: (§4)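 Viability readout: CellTiter-Glo luminescence following 5 min room-temperature incubation with reagent. Prior exposure: 48 h, 37C, humidified 5% CO2, 500 cells per well.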
Assay [15] can be described thus: Quantitative High-Throughput drug screen in 47 multiple myeloma cell lines against the NCATS MIPE library collection: Karpas417_ECACC cell viability assay (AID 1918961). Further: potency means the concentration at half of the fitted maximal effect. The settings on record: Karpas417 myeloma viability, CellTiter-Glo ATP luminescence, 48 h; viability (% of DMSO): at 45.8 µM (top of the series). In a few lines: as §4
Assay [16] is described as follows: Quantitative High-Throughput drug screen in 47 multiple myeloma cell lines against the NCATS MIPE library collection: JIM1_ECACC cell viability assay (AID 1918964; further: potency means the concentration at half of the fitted maximal effect). The method in brief:
as §2

Assay [17] is described as follows: Quantitative High-Throughput drug screen in 47 multiple myeloma cell lines against the NCATS MIPE library collection: ARD_JJKsccE7 cell viability assay (AID 1918929; further: potency means the concentration at half of the fitted maximal effect). In a few lines:
as §2

Assay [18] is described as follows: Quantitative High-Throughput drug screen in 47 multiple myeloma cell lines against the NCATS MIPE library collection: KHM11_PLB cell viability assay (AID 1918962). Further: nearly all actives have a fitted effect of over 35% in size. Further: potency means the concentration at half of the fitted maximal effect. In a few lines: as §1
Assay [19] in a line: Quantitative High-Throughput drug screen in 47 multiple myeloma cell lines against the NCATS MIPE library collection: KMM1_JCRB cell viability assay (AID 1918960). Further: nearly all actives have a fitted effect of over 30% in size. The method in brief: as §3

Chain of Glutathione peroxidase 1 (Homo sapiens) (P07203 whole entry, looked up): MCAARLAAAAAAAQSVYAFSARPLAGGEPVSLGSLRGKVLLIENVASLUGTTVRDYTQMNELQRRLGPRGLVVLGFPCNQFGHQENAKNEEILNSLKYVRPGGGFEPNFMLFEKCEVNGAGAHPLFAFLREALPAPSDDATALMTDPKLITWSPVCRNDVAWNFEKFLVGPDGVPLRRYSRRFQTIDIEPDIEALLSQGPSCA

On to `O=C(Oc1ccc([N+](=O)[O-])cc1)N1CCN(Cc2cccc(Oc3ccccc3)c2)CC1`, for which the Potency result in assay [1], in assay [2], in [6], in assay [7], in [8] and in [9] was “inactive” throughout. The Potency result in assay [10] was “inactive”. Besides, the outcome in [3], in assay [4] and in assay [5] was inactive.

On to `CCN(CC)C(=O)c1ccc(C2=CC3(CCNCC3)Oc3cccc(O)c32)cc1`, for which the Potency result in assay [1], in [2], in [11], in [12], in assay [7] and in assay [8] was “inactive” each time. Besides, the Potency entry in assay [13], in assay [10] and in assay [14] was “inactive” each time. Further, the call in assay [3], in assay [4] and in [5] was inactive.

Regarding `CCNC(=O)CC1N=C(c2ccc(Cl)cc2)c2cc(OC)ccc2-n2c(C)nnc21` (stereo not given), the Potency result in [1], in [2] and in assay [11] was “inactive” each time. Moreover, the outcome in [3], in assay [4] and in assay [5] was inactive. The Potency in assay [12] is 6.62 µM (active); in assay [8], 10.5 µM (active); in [15], 4.18 µM (active); in assay [16], 16.6 µM (active); in assay [14], 6.62 µM (active).

Regarding `COC1=C[C@@H]2[C@@H]3Cc4ccc(OC)c(O)c4[C@]2(CCN3C)CC1=O`, the Potency result in assay [1] and in assay [11] was “inactive” in each case. The compound was classed as inactive in assay [3], in assay [4] and in assay [5]. Also, the Potency is 3.32 µM (active) in assay [12]; 3.32 µM (active) in [8]; 26.4 µM (active) in assay [9]; 6.62 µM (active) in assay [17]; 20.9 µM (active) in assay [13]; 10.5 µM (active) in assay [15]. Moreover, the figures for the Potency in assay [18], in assay [10] and in assay [14] were 4.69 µM (active), 9.35 µM (active) and 8.33 µM (active), respectively.

Regarding `C[C@]12CC[C@H]3[C@@H](CCC4=CC(=O)CC[C@@]43C)[C@H]1CC[C@H]2OC(=O)CCC1CCCC1`, the Potency entry in [1], in assay [2], in assay [6], in [12], in [13] and in assay [19] was “inactive” throughout. Also, the Potency in assay [7] was 16.6 µM (active).

With `O=C(Oc1ccc([N+](=O)[O-])cc1)N1CCC(C(O)(c2ccc3c(c2)OCO3)c2ccc3c(c2)OCO3)CC1`, the Potency entry in [1], in [2], in assay [11], in [6], in [7] and in assay [9] was “inactive” in each case. The compound was classed as inactive in assay [3], in assay [4] and in assay [5]. In addition, the values for the Potency in assay [10] and in [14] were 8.33 µM (active) and 10.5 µM (active), respectively.

For the compound `C#CC1(O)CCC2C3CCC4=CC(=O)CCC4(C)C3CCC21C` (stereo not given), the Potency entry in [1], in assay [2], in [12], in assay [7], in [8] and in assay [9] was “inactive” throughout. Further, the Potency result in assay [13], in assay [19], in assay [18] and in assay [14] was “inactive” throughout.

For the compound `CC(=O)Nc1ccc(OC[C@](C)(O)C(=O)Nc2ccc([N+](=O)[O-])c(C(F)(F)F)c2)cc1`, the Potency entry in assay [1], in assay [2], in assay [6], in assay [17], in [13] and in assay [18] was “inactive” in each case. In addition, the Potency result in [10] was “inactive”. The call in assay [3], in [4] and in assay [5] was inactive.
